Hits are enriched below; roughly 11% of the tested compounds scored in any of these assays.
JMJD2E inh = JMJD2E (human) inhibition; B2RXH2; JMJD2E catalytic domain, FDH-coupled NADH fluorescence (FDH is formaldehyde dehydrogenase); Potency, µM (highest dose often 57.1 µM), inactives show at the highest dose activity change, negative = inhibition, usual class: inhibitors; 230,000 compounds, 1.6% hits; AID 2147;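 also: potency is read from the fitted curve at half-maximal effect; 0% = wells with enzyme and -100% = buffer wells without enzyme; nearly all actives have a fitted effect of over 50% in size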
Target sequence (B2RXH2 1-337 limits assumed): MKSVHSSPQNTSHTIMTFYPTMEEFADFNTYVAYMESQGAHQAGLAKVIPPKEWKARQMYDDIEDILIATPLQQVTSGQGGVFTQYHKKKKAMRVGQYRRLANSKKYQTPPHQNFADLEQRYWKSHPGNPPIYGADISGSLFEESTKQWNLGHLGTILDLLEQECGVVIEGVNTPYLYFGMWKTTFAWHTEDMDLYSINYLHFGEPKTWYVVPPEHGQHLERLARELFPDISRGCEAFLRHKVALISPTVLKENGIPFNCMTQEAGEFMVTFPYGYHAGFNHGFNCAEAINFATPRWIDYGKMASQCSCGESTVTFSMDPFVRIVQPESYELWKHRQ
ALDH1A1 block = ALDH1A1 (human) enzyme inhibition; Potency, µM (top dose mostly 75.3 µM), for the others: top-dose activity, negative = inhibition, actives largely listed as inhibitors; Purified ALDH1A1, NADH fluorescence, propionaldehyde substrate; 220,000 compounds, 7.3% hits;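 also: potency is read from the fitted curve at half-maximal effect; plate controls were no enzyme wells and a reference inhibitor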
PNC assembly inh = inhibitors of perinucleolar compartment assembly; PC3M PTB-GFP, PNC prevalence imaging, 16 h; active compounds read low; activity change (PNC), negative = inhibition, % at 10 µM; 140,000 compounds, 3.1% hits;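 active = readout at or below -70, meaning at least 70% loss of cells showing the perinucleolar compartment, a nuclear body marking cancer cells; inconclusive = readout between -30 and a set limit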;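 also: plate controls were DMSO wells for no effect and camptothecin positive control wells for full effect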
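Compounds are pinned in duplicate onto adhered PC3M cells stably expressing GFP-tagged PTB and incubated 16 h at 37 C. Cells are then fixed, nuclei stained with Hoechst, and PNC-positive cells counted.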
HPGD block = inhibitors of human 15-hydroxyprostaglandin dehydrogenase (HPGD) | P15428 | purified HPGD, NADH fluorescence kinetic, PGE2 substrate | Potency, µM, without a hit: top-dose activity change, negative = inhibition, most hits filed as inhibitors | 150,000 compounds, 4.3% hits; also: potency is read from the fitted curve at half-maximal effect
Target sequence (P15428 whole entry, looked up): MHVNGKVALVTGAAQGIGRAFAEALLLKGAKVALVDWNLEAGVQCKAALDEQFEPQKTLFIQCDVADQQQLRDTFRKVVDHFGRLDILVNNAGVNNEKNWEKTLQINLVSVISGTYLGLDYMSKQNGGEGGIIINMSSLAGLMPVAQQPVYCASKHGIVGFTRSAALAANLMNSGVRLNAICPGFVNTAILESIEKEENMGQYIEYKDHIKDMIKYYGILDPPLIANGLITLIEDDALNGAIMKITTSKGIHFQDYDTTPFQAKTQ
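NADH formation kinetics: reaction with 30 uM PGE2 and 1 mM NAD+ (final), 20 nM enzyme, Tris-HCl pH 8 with Tween 20, after 15 min compound preincubation at room temperature. Fluorescence change, last versus first of five reads.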
* hit, by the source's call; [ ] = remark or other dose. Unless noted, calls follow the shape of the dose curve; as a rule, active = well fitted inhibition curve with a large enough effect (not every such curve was filed as active); inconclusive = small, poorly fitted or top-dose-only effect, or another doubt; inactive = no such curve, though single readings can be large or run the other way. Unless noted, % is scaled to controls: 0 for no effect and ±100 for the full control effect.

Results for COc1cccc(C(=O)Nc2ccc3c(c2)C(=O)N(CCC(=O)O)C3=O)c1 ?
JMJD2E inh: -4.7%; ALDH1A1 block: 13.3%; PNC assembly inh: inconclusive; HPGD block: -14.5%

What do the screens show for `O=C(O)CCC1(c2ccccc2)NC(=O)NC1=O` (centres undefined)?
JMJD2E inh: -29.6%

What do the screens show for `COc1ccc(NC(=O)C(CC(C)C)NC(=O)C2CCCCC2)c(OC)c1` (centres undefined)?
JMJD2E inh: -1.1%; ALDH1A1 block: 7.7%

How did CCC1OC(=O)C(C)[C@@H](O[C@H]2C[C@@](C)(OC)C(O)C(C)O2)C(C)[C@@H](O[C@@H]2OC(C)CC(N(C)C)C2O)[C@@](C)(O)CC(C)CN(C)C(C)C(O)[C@]1(C)O (some centres undefined) do in these assays?
JMJD2E inh: 4.2%; ALDH1A1 block: 5.1%; HPGD block: -13.1%

How did CC1CCc2c(sc(NC(=S)NC(=O)c3ccccc3)c2C#N)C1 (centres undefined) do in these assays?
JMJD2E inh: -26.6%

How did CC(=O)c1cc(C)oc1C do in these assays?
ALDH1A1 block: -23.9%; HPGD block: -22.2%

What do the screens show for `COc1ccc(CC(=O)NNC(=S)Nc2ccc(Br)cc2)cc1`?
JMJD2E inh: -1.0%; ALDH1A1 block: 17.8µM*; PNC assembly inh: 11.2; HPGD block: -18.9%

What do the screens show for `Cn1nc(-c2ccc(N3CCN(CCO)CC3)c([N+](=O)[O-])c2)c2ccccc2c1=O`?
JMJD2E inh: -3.8%; ALDH1A1 block: 4.47µM*

How did COCCNc1nc(SCC(=O)N2CCN(c3ccccc3OC)CC2)nc2ccccc12 do in these assays?
JMJD2E inh: -1.9%; ALDH1A1 block: -4.8%; PNC assembly inh: -20.2; HPGD block: 4.6%

Results for COc1ccc(-c2nnc(OCc3ccccc3)c3ccccc23)cc1 ?
JMJD2E inh: 0.0%; ALDH1A1 block: inconclusive; PNC assembly inh: -87.7*; HPGD block: -21.4%

Results for CCOC(=O)CCc1c(C)n[nH]c1C ?
JMJD2E inh: -10.1%; ALDH1A1 block: -0.1%

What do the screens show for `COc1cc([C@@H]2[C@H]3CN(C)CC=C3C(C#N)=C(N)C2(C#N)C#N)cc2c1OCO2`?
JMJD2E inh: inconclusive; ALDH1A1 block: -5.4%; PNC assembly inh: -98.5*; HPGD block: -18.9%

What do the screens show for `O=C(NCc1ccco1)c1ccc(COc2ccc(Cl)cc2)cc1`?
JMJD2E inh: 5.9%; ALDH1A1 block: -5.7%; PNC assembly inh: -17.2; HPGD block: -23.6%

How did CC(=O)N1CCC(=NNc2ccc(S(N)(=O)=O)cc2[N+](=O)[O-])CC1 do in these assays?
JMJD2E inh: -4.8%

Results for O=C(NCc1ccc2c(c1)OCO2)c1cccnc1Cl ?
JMJD2E inh: 7.0%; ALDH1A1 block: 2.4%

Results for O=[N+]([O-])c1cnc2nc(-c3ccncc3)nn2c1O ?
JMJD2E inh: -6.2%; ALDH1A1 block: inconclusive

What do the screens show for `COCC(C)n1c(C)cc(C(=O)COC(=O)CN=C2NS(=O)(=O)c3ccccc32)c1C` (centres undefined)?
JMJD2E inh: 2.2%; ALDH1A1 block: 0.3%; PNC assembly inh: 3.1; HPGD block: -9.9%

How did CCN(CC)CCC(=O)c1ccc(F)cc1 do in these assays?
JMJD2E inh: 1.9%; ALDH1A1 block: 1.12µM*

Results for O=C(NC(=S)N1CCCc2ccccc21)c1ccccc1 ?
JMJD2E inh: -4.6%; ALDH1A1 block: inconclusive; PNC assembly inh: 90.7; HPGD block: -9.7%

How did Cc1[nH]nc(N=CC2=C(O)CC(c3ccco3)CC2=O)c1-c1ccccc1 (centres undefined) do in these assays?
JMJD2E inh: 4.1%; ALDH1A1 block: inconclusive; PNC assembly inh: 11.6

What do the screens show for `C/C(=N\NS(=O)(=O)c1ccc(C)cc1)c1cc2ccccc2oc1=O`?
JMJD2E inh: -19.1%; ALDH1A1 block: 15.8µM*

Results for O=C(CSc1nc2ccc(NC(=O)C3CCCCC3)cc2s1)NCC1CCCO1 (centres undefined) ?
JMJD2E inh: -5.6%; ALDH1A1 block: -2.9%; PNC assembly inh: -9.8; HPGD block: 28.2µM*

Results for CCOc1cc(C2CC(=O)c3c(ccc4ccccc34)N2)ccc1O (centres undefined) ?
JMJD2E inh: 3.0%; ALDH1A1 block: -1.7%; PNC assembly inh: 28.4; HPGD block: -17.4%

How did CCC(C)/C(C)=N/NC(=O)c1ccc(COc2ccc(Cl)c(C)c2)cc1 (centres undefined) do in these assays?
JMJD2E inh: 10.2%; ALDH1A1 block: 12.6µM*; PNC assembly inh: -134.0*; HPGD block: -14.7%

What do the screens show for `Cc1ccc(NC(=O)CNc2ccc(OC(C)C)cc2)cc1`?
JMJD2E inh: -13.7%; ALDH1A1 block: 7.08µM*; PNC assembly inh: 15.7; HPGD block: -8.4%

Results for O=C(CN1CCN(CC(=O)Nc2ccccc2C(F)(F)F)CC1)Nc1ccccc1F ?
JMJD2E inh: 4.5%; ALDH1A1 block: 25.1µM*; PNC assembly inh: inconclusive; HPGD block: -7.7%

What do the screens show for `COc1cccc(-c2cc(NCc3cccc(C)c3)ncn2)c1`?
ALDH1A1 block: -7.4%

What do the screens show for `CSCC(=O)Nc1cc(C)on1`?
JMJD2E inh: 3.9%

How did CCCN1CCC(=NNC(=O)CSc2cc(C)c(Br)cc2C)CC1 do in these assays?
JMJD2E inh: -1.3%; ALDH1A1 block: inconclusive; PNC assembly inh: -22.1; HPGD block: 14.1µM*

What do the screens show for `COc1ccc(NC(=S)NNC(=O)CNc2ccc(Cl)cc2)cc1`?
JMJD2E inh: inconclusive; ALDH1A1 block: 10µM*

What do the screens show for `Cc1ccccc1N/C(=C(/C(Cl)=C(Cl)Cl)[N+](=O)[O-])n1nnc2ccccc21`?
JMJD2E inh: 3.5%; ALDH1A1 block: 14.1µM*; PNC assembly inh: -3.3; HPGD block: -14.7%

How did CN(C)c1ccc(C2N(c3ccc(F)cc3)C(=O)C3CCCN32)cc1 (centres undefined) do in these assays?
JMJD2E inh: -15.1%; ALDH1A1 block: 0.631µM*; PNC assembly inh: -4.2; HPGD block: -25.4%

Results for O=C(CSc1nnnn1-c1ccc(Cl)cc1)NC(=O)Nc1ccc2c(c1)OCCO2 ?
JMJD2E inh: 7.1%; ALDH1A1 block: -1.1%; PNC assembly inh: 11.4; HPGD block: -10.6%

Results for O=C(OCC(=O)N1CCc2ccccc2C1)c1ccc(N2CCOCC2)c([N+](=O)[O-])c1 ?
JMJD2E inh: 3.3%; ALDH1A1 block: 20µM*; PNC assembly inh: 22.0

What do the screens show for `C=CCn1c(SCC(N)=O)nc2scc(-c3ccc(C)o3)c2c1=O`?
JMJD2E inh: -12.3%; ALDH1A1 block: 10µM*

How did O=C1NC(=S)S/C1=C\C=C\c1ccc([N+](=O)[O-])o1 do in these assays?
JMJD2E inh: 20µM*

What do the screens show for `COc1cc(NS(=O)(=O)c2ccc(NC(=S)NC(=O)c3ccco3)cc2)ncn1`?
JMJD2E inh: -7.7%; ALDH1A1 block: inconclusive

What do the screens show for `COc1ccc(CCNC(=O)C(=O)NCc2ccc(Cl)cc2)cc1OC`?
JMJD2E inh: -5.1%; ALDH1A1 block: 0.631µM*

How did O=C(COc1ccc(C(=S)N2CCOCC2)cc1Cl)Nc1ccccc1Cl do in these assays?
JMJD2E inh: -7.9%; ALDH1A1 block: 17.8µM*

Screening results (PubChem)
